Measured values from PubChem BioAssay (Tox21).
Values without a mark were called inactive. Results filed as inconclusive are left out. Where a call stands in place of a potency, no number is given. Active and inactive are the calls of the source. Unless noted, calls come from the whole dose curve.

Tests used:
[1] = target: Thyrotropin receptor (Homo sapiens) (UniProt P16473); assay: qHTS assay to identify small molecule agonists of the thyroid stimulating hormone receptor (TSHR) signaling pathway (AID 1224843); note: nearly all actives have a fitted effect of over 45% in size
In short: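 Agonist activity read as cAMP rise via d2/cryptate HTRF competition, 1 h room-temperature detection, in HEK293 cells expressing TSHR. Fifteen-point titrations, each run in triplicate, with a 30 min room-temperature incubation beforehand.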

[2] = qHTS assay to identify small molecule agonists of the hypoxia (HIF-1) signaling pathway - cell viability counter screen (AID 1224844); note: nearly all actives have a fitted effect of over 50% in size; note: potency is the fitted concentration of half-maximal effect
In short: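 HRE-bla ME-180; 0.5% dFBS; cpd 17 h, 37C, 5% CO2; CellTiter-Glo lum., 30 min RT, post-FRET read, same wells.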

[3] = qHTS assay to identify small molecule agonists of H2AX (AID 1224845; active = well fitted activation curve with a large enough effect in the signal ratio in the repeat runs, not every such curve was filed as active; the % refers to the signal ratio)
In short: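 Phospho-H2AX Ser139 measured by HTRF (ex 320 nm; em 665 and 620 nm) after 24 hr antibody incubation. Compounds, 15 concentrations, 0.76% DMSO, were applied to CHO-K1 cells for 3hr at 37C before lysis.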

[4] = qHTS assay to identify small molecule agonists of the hypoxia (HIF-1) signaling pathway (AID 1224846; active = well fitted activation curve with a large enough effect in the signal ratio in the repeat runs, not every such curve was filed as active; the % refers to the signal ratio)
In short: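 Reporter induction in HRE-bla ME-180 cells is taken as agonism: cells sit 5 hrs after plating, receive compounds or DMSO only, incubate 17 hrs at 37C under 5% CO2, and are loaded with CCF4-AM for beta-lactamase FRET measurement.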

[5] = qHTS assay to identify small molecule antagonists of the estrogen related receptor (ERR) signaling pathway from Tox21 library (AID 1224848; active = well fitted curve in the direction sought with a large enough effect in the repeat runs; an effect the other way counts as inactive or inconclusive; note: nearly all actives have a fitted effect of over 50% in size; note: potency is the fitted concentration of half-maximal effect)
In short: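 Luciferase luminescence (ONE-Glo, 30 min room temperature) was the read-out. Cells of the NTP-supplied ERR line, 2,000 per well, were given 6 h at 37 C before compound addition in DMSO and 18 h exposure at 37 C.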

[6] = qHTS assay to identify small molecule agonists of the estrogen related receptor (ERR) signaling pathway from Tox21 library (AID 1224849); conditions: ERR reporter cell line, ONE-Glo luciferase, 18 h; at 92.4 µM (top of the series) unless noted; note: nearly all actives have a fitted effect of over 15% in size
In short: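 Tox21 compounds tested for ERR agonism in an NTP reporter cell line: 18 h treatment at 37 C, then ONE-Glo luminescence.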

[7] = qHTS RealTime-Glo MT Cell Viability Assay in HepG2 cells - 24 hour (AID 1224867; active = well fitted curve in the direction sought with a large enough effect in the repeat runs; an effect the other way counts as inactive or inconclusive; note: nearly all actives have a fitted effect of over 50% in size)
In short: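 qHTS, HepG2, 600 cells/well, RealTime-Glo (NanoLuc + prosubstrate) added with cells; 5 h preincubation; DMSO compound addition; 37 C; luminescence at 0/8/16/24/32/40 h.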

[8] = A CellTox Green Cytotoxicity Assay to monitor cytotoxicity in HEK293 cells - 0 hour (AID 1224869; active = well fitted curve in the direction sought with a large enough effect in the repeat runs; an effect the other way counts as inactive or inconclusive; note: nearly all actives have a fitted effect of over 50% in size)
In short: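 Tox21 screen in HEK293: membrane-impermeant cyanine dye fluoresces on binding dead-cell DNA; compound pinned 5 h post-seeding, plates held at 37 C, signal read repeatedly through 40 h.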

[9] = qHTS assay to identify small molecule agonists of H2AX - cell viability counter screen (AID 1224847); note: top concentration of the series differs between compounds; nearly all actives have a fitted effect of over 30% in size
In short: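 Quantitative HTS viability measurement: CHO-K1 wild-type cells in serum (10% FBS) medium, short 3 hr drug exposure at 37C with 0.76% DMSO, CellTiter-Glo luminescent detection.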

[10] = qHTS RealTime-Glo MT Cell Viability Assay in HEK293 cells - 32 hour (AID 1224868; active = well fitted curve in the direction sought with a large enough effect in the repeat runs; an effect the other way counts as inactive or inconclusive)
In short: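 Assay medium contained NanoLuc luciferase plus cell-permeant prosubstrate, added with HEK293 cells at 600 cells/well. After 5 h at 37 C/5% CO2 compounds were added; plates stayed at 37 C for 40 h with serial luminescence reads.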

Thyrotropin receptor (Homo sapiens), sequence (P16473 whole entry, looked up): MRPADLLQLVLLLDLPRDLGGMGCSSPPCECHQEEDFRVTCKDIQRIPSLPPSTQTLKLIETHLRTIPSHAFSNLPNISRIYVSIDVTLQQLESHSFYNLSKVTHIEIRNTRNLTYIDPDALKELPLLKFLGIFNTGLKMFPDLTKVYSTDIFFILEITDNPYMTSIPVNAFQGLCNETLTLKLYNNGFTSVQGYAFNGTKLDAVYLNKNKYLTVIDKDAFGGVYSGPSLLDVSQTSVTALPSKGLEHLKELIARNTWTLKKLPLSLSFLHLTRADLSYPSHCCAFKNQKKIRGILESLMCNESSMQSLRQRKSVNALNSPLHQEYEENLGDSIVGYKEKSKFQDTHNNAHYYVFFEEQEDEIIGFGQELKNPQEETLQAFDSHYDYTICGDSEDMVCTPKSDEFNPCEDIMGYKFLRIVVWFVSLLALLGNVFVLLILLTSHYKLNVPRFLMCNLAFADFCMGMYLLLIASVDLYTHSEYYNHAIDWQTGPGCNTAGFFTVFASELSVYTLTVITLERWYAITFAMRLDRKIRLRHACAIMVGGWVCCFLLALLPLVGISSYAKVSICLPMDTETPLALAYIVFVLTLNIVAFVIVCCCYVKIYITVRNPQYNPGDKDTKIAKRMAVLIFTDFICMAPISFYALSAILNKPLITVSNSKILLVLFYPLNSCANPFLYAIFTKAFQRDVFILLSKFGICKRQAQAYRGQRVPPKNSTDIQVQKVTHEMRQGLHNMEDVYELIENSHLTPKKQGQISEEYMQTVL

SMILES | outcome [1] | Potency [2] | outcome [3] | outcome [4] | Potency [5] | activity change, positive = activation [6] | outcome [7] | Potency [8] | Potency [9] | Potency [10]
CCC(=O)/C=C/c1ccc(OC)cc1 | inactive | inactive | inactive | inactive | inactive | -2.91% | inactive | inactive |  | 
CCCCCOC(=O)Nc1nc(=O)n([C@@H]2O[C@H](C)[C@@H](O)[C@H]2O)cc1F | inactive | inactive | inactive | inactive |  |  | inactive | inactive | inactive | 
Cc1nc(-c2ccc(OCC(C)C)c(C#N)c2)sc1C(=O)O | inactive | inactive | inactive | inactive | inactive | 18.5% [at 42.5 µM] (active) | inactive | inactive |  | inactive
O=S(=O)(c1cccc2cnccc12)N1CCCNCC1 | inactive | inactive | inactive |  |  | -26.8% [at 42.5 µM] | inactive | inactive | inactive | inactive
CC(=O)O[C@H](CC(=O)[O-])C[N+](C)(C)C | inactive | inactive | inactive | inactive | inactive | -2.17% | inactive | inactive |  | inactive
C[C@H](O)C(=O)Nc1c(I)c(C(=O)NC(CO)CO)c(I)c(C(=O)NC(CO)CO)c1I | inactive | inactive | inactive |  |  |  | inactive | inactive | inactive | inactive
C=C(C)C(=O)NCCC[N+](C)(C)C | inactive | inactive | inactive | inactive |  |  | inactive | inactive | inactive | 
Cn1cnc2c(=O)[nH]c(N)nc21 | inactive | inactive | inactive | inactive |  |  | inactive | inactive |  | inactive
Cc1onc(-c2ccccc2)c1-c1ccc(S(N)(=O)=O)cc1 |  | inactive | inactive | inactive | 13.3 µM (active) | -32.6% [at 42.5 µM] | inactive | inactive | inactive | 
CCN1CCCC1CNC(=O)c1cc(S(N)(=O)=O)ccc1OC (stereo unspecified) | inactive | 17.4 µM (active) | inactive |  |  |  | inactive | inactive | inactive | 
CCN1CCCC(OC(=O)C(c2ccccc2)c2ccccc2)C1 (stereo unspecified) | inactive | inactive | inactive |  |  |  | inactive | inactive | inactive | 
CCCC(=O)O[C@]1(C(=O)CCl)[C@@H](C)C[C@H]2[C@@H]3CCC4=CC(=O)C=C[C@]4(C)[C@@]3(F)C(=O)C[C@@]21C | inactive | inactive | inactive |  |  |  | inactive | inactive | inactive | inactive
NS(=O)(=O)c1cc2c(cc1C(F)(F)F)NC(Cc1ccccc1)NS2(=O)=O (stereo unspecified) | inactive | inactive | inactive |  |  |  | inactive | inactive | inactive | inactive
NS(=O)(=O)c1cc(C2(O)NC(=O)c3ccccc32)ccc1Cl (stereo unspecified) | inactive | inactive | inactive |  |  |  | inactive | inactive | inactive | 
CCCCN(CCO)CCO |  | inactive | inactive | inactive | inactive | 3.71% | inactive | inactive | inactive | inactive
